Results taken from the supplement of paper PMC10338343.
± gives the standard deviation.

Tests used:
[1] = test system: MILI (PIWIL2) piRISC loaded with piRNA #1 (26 nt); experiment: pre-steady-state target cleavage rate (min^-1); guide: piRNA #1 5'p-UGAGGUAGUAGGUUGUAUAGUAUCCA; higher = faster piRNA-guided slicing of the target; details: auxiliary factor: 500 nM mouse GTSF1
Summary of the method: (§1)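 Using HEPES–potassium acetate buffer at 33 °C, 1 nM active affinity-purified piRISC with a single synthetic guide was mixed with 0.1 nM transcribed, DNA-blocked target RNA library for 0–8 or 0–960 min, with or without 500 nM GTSF1 partner protein. Uncleaved targets were sequenced and normalised to depth and to weakly complementary targets, and three trials were pooled with k3 capped at 0.0001 min^-1. A burst-and-steady-state fit gave the pre-steady-state cleavage rate.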

[2] = test system: EfPiwi piRISC loaded with piRNA #1 (26 nt); experiment: pre-steady-state target cleavage rate (min^-1); auxiliary factor: 500 nM Ephydatia muelleri Gtsf1; guide: piRNA #1 5'p-UGAGGUAGUAGGUUGUAUAGUAUCCA; MIWI and MILI are mouse PIWI proteins and EfPiwi is from a freshwater sponge; tags in brackets are library labels; higher = faster piRNA-guided slicing of the target
Summary of the method: as §1

Sequence | pre-steady-state target cleavage rate [1] | pre-steady-state target cleavage rate [2]
GGAGACCAUACAAUACAUCCUACUACCUCA | 0.209 ± 0.025 | 0.00484 ± 0.003
GGAGACGAUAGUAUACAACCUAGUACCUCA | 0.0719 ± 0.011 | 0.00201 ± 0.0013
GGAGUGGAUACUAUACAAGCUACUACCACA | 0.133 ± 0.012 | 0.0039 ± 0.0017
GGAGACGAUACUAUACAUCCUAGUACCUCA | 0.0834 ± 0.019 | 0.0031 ± 0.001
GGAGUCGAUACUAUACAACCUACUACCUCA | 0.18 ± 0.013 | 0.106 ± 0.034
GGAGAGGAUACUAUACAACCUACUACCUGA | 0.0731 ± 0.011 | 0.00647 ± 0.0028
GGAGACGUUACUAUACAACCUACUACCACA | 0.191 ± 0.016 | 0.00242 ± 0.0022
GGAGUCGAUACUAUUCAACCUACUACCUCA | 0.192 ± 0.012 | 0.00506 ± 0.0029
GGAGAGGAUACUAUAGAACCUUCUACCUCA | 0.00389 ± 0.0026 | 0.003 ± 0.002
GGAGACCAAACUAUACAACGUACUACCUCA | 0.0124 ± 0.0071 | 0.00528 ± 0.0034
GGAGACCAUACAAUACAACCUACUACCUGA | 0.12 ± 0.019 | 0.00286 ± 0.0028
GGAGUGGAUUGAAUACAACCUACUACCUCA | 0.0713 ± 0.0073 | 0.00637 ± 0.0044
GGAGACCAUACUAUACAACCUACUACCUCU [g2:g23:cont:t1U] | 0.254 ± 0.024 | 1.45 ± 0.55
GGAGAGGAUACAAUACAACCAACUACCUCA | 0.00985 ± 0.0026 | 0.00366 ± 0.0019
GGAGUGUGAUACUAUACAACCUACUACCUCA | 0.179 ± 0.0087 | 0.0158 ± 0.0069
GGAGACGUUACUAUACAACCUACUACCUGA | 0.102 ± 0.016 | 0.00573 ± 0.0022
GGAGACGAUACUAUUCAACCUACUACGUCA | 0.0915 ± 0.011 | 0.00311 ± 0.0016
GGAGAGGAUACUAUACAACGUACUAGCUCA | 0.00413 ± 0.0037 | 0.0029 ± 0.0015
GGAGACGAUACAAAACAACCUACUACCUCA | 0.149 ± 0.018 | 0.00359 ± 0.0033
GGAGAGGAUACUGAUACAACCUACUACCUCA | 0.17 ± 0.014 | 0.00615 ± 0.0037
GGAGACCUGACUAUACAACCUACUACCUCA | 0.125 ± 0.028 | 0.0243 ± 0.01
GGAGACCAUACUAUACAACCUACUACCUGA | 0.155 ± 0.023 | 0.00567 ± 0.0018
GGAGACCUAACAAUACAUCCUACUACCUCA | 0.191 ± 0.031 | 0.00431 ± 0.0035
GGAGUGGAUACUAUACAAGCUACAACCUCA | 0.142 ± 0.014 | 0.00371 ± 0.0018
GGAGUGGAUAGCUAUACAACCUACUACCUCA | 0.0528 ± 0.0074 | 0.00584 ± 0.0033
GGAGACGAUACUAUACAACCUGACUACCUCA | 0.00401 ± 0.0024 | 0.00426 ± 0.0019
GGAGUGGAUACUAUACAACCACUACCUCA | 0.00753 ± 0.002 | 0.00771 ± 0.0031

Sequence | pre-steady-state target cleavage rate [1] | pre-steady-state target cleavage rate [2]
GGAGACGGAUACUAUACAACCUACUACCUCA | 0.234 ± 0.018 | 0.221 ± 0.062
GGAGAGGAUACUAUUCAACCUACUACGUCA | 0.0602 ± 0.0084 | 0.00309 ± 0.0023
GGAGACCUAUGAAUACAACCUACUACCUUA | 0.00551 ± 0.0022 | 0.00423 ± 0.0038
GGAGACGAUACUAUACAACCUACAACCUGA | 0.0121 ± 0.0074 | 0.00441 ± 0.0022
GGAGAGGAUACUAUAUCAACCUACUACCUCA | 0.107 ± 0.0098 | 0.0145 ± 0.0066
GGAGUGGAUACUAUACAUGGUACUACCUCA | 0.00713 ± 0.0016 | 0.00303 ± 0.0028
GGAGAGGAUACUAUACAAUCUACUACCUCA | 0.129 ± 0.0097 | 0.0116 ± 0.0062
GGAGACGAUACUUUACAACGUACUACCUCA | 0.0294 ± 0.0045 | 0.00234 ± 0.0017
GGAGACGAUACUAUACAACGCUACUACCUCA | 0.00688 ± 0.0028 | 0.00969 ± 0.0037
GGAGUGGAUACAAUACAACCUACUAGCUCA | 0.0614 ± 0.0087 | 0.00216 ± 0.0014
GGAGAGGAUACUAUACAACCUACUACGAGA | 0.00764 ± 0.0034 | 0.00374 ± 0.0018
GGAGACCAUACUAUACAUCCUACUACGUCA | 0.158 ± 0.027 | 0.00585 ± 0.0034
GGAGUGGAUACUAUACCAACCUACUACCUCA | 0.0424 ± 0.0067 | 0.0596 ± 0.021
GGAGUGGAUACUAUACUACCUACUUCCUCA | 0.0121 ± 0.0027 | 0.00222 ± 0.0021
GGAGACCAUACCAUACAACCUACUACCUCA | 0.157 ± 0.027 | 0.107 ± 0.044
GGAGAGGAUUCUAUACAAGCUACUACCUCA | 0.15 ± 0.01 | 0.00384 ± 0.0028
GGAGAGGAUACUUAUCAACCUACUACCUCA | 0.135 ± 0.0097 | 0.00553 ± 0.0043
GGAGAGGAUACUAUACAACCUAUUACCUCA | 0.174 ± 0.018 | 0.153 ± 0.056
GGAGAGGCAUACUAUACAACCUACUACCUCA | 0.177 ± 0.014 | 0.0477 ± 0.017
GGAGACGAUACUUAUCAACCUACUACCUCA | 0.148 ± 0.013 | 0.00522 ± 0.0041
GGAGACCUACCUAUACAACCUACUACCUCA | 0.117 ± 0.026 | 0.0239 ± 0.012
GGAGACGAUACUAAUCAACCUACUACCUCA | 0.182 ± 0.015 | 0.0059 ± 0.0033
GGAGACCAUACUAUACAUCCUAGUACCUCA | 0.0776 ± 0.018 | 0.00345 ± 0.0019
GGAGUCCAUACUAUACAACCUACUACCUCA | 0.181 ± 0.015 | 0.0575 ± 0.019
GGAGUGGAUACUUACAACCUACUACCUCA | 0.141 ± 0.012 | 0.0233 ± 0.011
GGAGAGGUUUCUAUACAACCUACUACCUCA | 0.14 ± 0.013 | 0.00427 ± 0.004
GGAGUGGAUACUAUAGAACCUACUACCUGA | 0.0453 ± 0.0088 | 0.00222 ± 0.0011
